Source: PubChem BioAssay AID687021 (Broad Institute, 2013)
Active and inactive are the calls of the source.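 How the source made its calls: active means compounds lowering luciferase light whose fitted half-effect concentration is at most twice the top tested dose; inconclusive means flat curve with 30 to 70% inhibition, or poor fit; inactive means the rest.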

Test: luciferase signal loss, tTA control fusion, HeLa F-luc tTA cells, dry powder, counter-screen for HIV Env fusion inhibitor project, dose response (AID 687021)
Conditions: luciferase luminescence counterscreen; series mostly up to 35 µM

Compound | outcome
CCOc1ccc(S(=O)(=O)NCc2ccncc2)cc1Cl | inactive
CCOc1ccc(OCC)c(S(=O)(=O)NCc2ccncc2)c1 | inactive
CCCOc1ccc(S(=O)(=O)NCc2ccncc2)c2ccccc12 | inactive
CCCn1nc(C(=O)Nc2ccc3nc(N4CCOCC4)sc3c2)ccc1=O | inactive
CCCOc1ccc(S(=O)(=O)NCc2cccnc2)cc1 | inactive
Cc1noc(C)c1S(=O)(=O)Nc1cccc2c1O[C@@H](CN(C)Cc1ccc(C(F)(F)F)cc1)[C@@H](C)CN([C@@H](C)CO)C2=O | inactive
